The campaign covered roughly 340,000 compounds. About 3,300 (0.97%) were called active.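 Rule for the calls: active = mean activation above about 17%, with every replicate also reaching it (limit read from the data, passing the limit was not always enough); inconclusive = only one of the two conditions met; inactive = the rest.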 The sample as a whole holds a higher share of actives than the screen did.
target: Protein FosB (Mus musculus) (UniProt P13346); assay: activators of delta FosB homodimer, primary screen, biochemical, fluorescence polarization, TAMRA-CDK5 oligo, single point (AID 493131); conditions: purified delta FosB, at 25 µM, stronger effect = higher value, percent of positive-control signal above neutral wells;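 note: fluorescence polarization rise as delta FosB binds a TAMRA Cdk5 AP-1 oligo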
Sequence (P13346 whole entry, looked up): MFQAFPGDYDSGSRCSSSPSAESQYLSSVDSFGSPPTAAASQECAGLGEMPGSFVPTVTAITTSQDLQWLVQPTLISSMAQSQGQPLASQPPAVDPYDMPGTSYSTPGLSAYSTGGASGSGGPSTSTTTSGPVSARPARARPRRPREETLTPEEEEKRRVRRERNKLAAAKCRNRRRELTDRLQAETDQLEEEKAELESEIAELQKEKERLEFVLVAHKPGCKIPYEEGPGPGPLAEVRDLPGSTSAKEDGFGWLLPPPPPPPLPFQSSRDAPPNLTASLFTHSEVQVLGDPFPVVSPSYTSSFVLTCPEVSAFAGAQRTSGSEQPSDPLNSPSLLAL

Compound	activation
COc1ccc(-c2cc(=O)oc3cc(OC(C)C(=O)NCC4CCC(C(=O)O)CC4)ccc23)cc1 (stereo not given)	2.8% (inactive)
CC(C(=O)O)N1C(=O)c2cccc3cccc1c23 (stereo not given)	2.8% (inactive)
Cn1c(=O)c2ccccc2n(CC(=O)Nc2ccc3c(c2)OCCO3)c1=O	5.57% (inactive)
CCC(C)NC(=O)c1ccc(NC(=O)CC2SC(N3CCCCC3)=NC2=O)cc1 (stereo not given)	-9.42% (inactive)
CCCCN(C(=O)c1ccc(OC(F)(F)F)cc1)c1c(N)n(CCC)c(=O)[nH]c1=O	-2.28% (inactive)
COC(=O)c1cc(C(=O)N(Cc2ccccc2)c2ccccn2)cc([N+](=O)[O-])c1	-5.79% (inactive)
COC(=O)c1sc2ncccc2c1OCc1ccc(Cl)cc1Cl	17% (active)
COC(=O)c1nc2n(n1)C(c1ccc([N+](=O)[O-])cc1)C(C(=O)Nc1ccc(Cl)cc1)=C(C)N2 (stereo not given)	34.5% (active)
O=C(O)c1cccnc1NC1CCCC1	1.59% (inactive)
Cc1ccc(C(=O)NC(C)c2ccccc2)cc1Br (stereo not given)	-1.72% (inactive)
Cc1cc(C)cc(NC(=O)C(OC(=O)c2ccc(O)cc2)c2ccccc2)c1 (stereo not given)	6.84% (inactive)
Cc1ccc2nc(NC(=O)C3CCN(S(=O)(=O)c4ccc5c(c4)oc(=O)n5C)CC3)sc2c1	28.8% (active)
CCc1ccc(NC(=O)c2ccc(Cn3cc([N+](=O)[O-])cn3)cc2)cc1	4.46% (inactive)
CC(NS(=O)(=O)c1ccc(Cl)cc1)C(=O)Nc1ccc2c(c1)OCCO2 (stereo not given)	1.9% (inactive)
Cc1c(C#N)c2ncn(CC#N)c(=O)c2n1-c1ccccc1	-7.05% (inactive)
O=C(c1ccc(NS(=O)(=O)c2ccc3[nH]c(=O)[nH]c3c2)cc1)N1CCCCC1	-5.69% (inactive)
O=C1/C(=C/c2coc3ccc(O)cc3c2=O)SC(=S)N1c1ccccc1	45.3% (active)
CCc1nnc(NS(=O)(=O)c2ccc(NC(=S)NC(=O)/C=C/c3cccs3)cc2)s1	-19.1% (inactive)
CC(C)=C1C2CCC1C1C(=O)N(NC(=O)c3ccco3)C(=O)C21 (stereo not given)	5.44% (inactive)
O=C(Nc1ccc(Br)cn1)C1CCN(S(=O)(=O)c2cccs2)CC1	0.962% (inactive)
COC(=O)c1ccc(C23CC4(C2)[C@H](CN(Cc2cccnc2)[C@@H]4c2ccccc2)C3c2ccc(Cl)nc2)cc1 (stereo not given in full)	23.5% (active)
O=C(N/N=C/c1cccc(Br)c1)c1ccc(N2CCCC2=O)cc1	86.6% (active)
COc1ccc(S(=O)(=O)N2CCN(C(C)C(=O)Nc3ccc(C(C)C)cc3)CC2)cc1 (stereo not given)	-3.44% (inactive)

Compound	activation
COc1ccc(C)cc1NC(=O)CCCN1C(=O)NC(C)(C)C1=O	1.82% (inactive)
COc1ccc(/C=C/C(=O)OCC(=O)N2CCN(S(=O)(=O)c3ccc(C)cc3C)CC2)cc1OC	19.8% (active)
COc1ccc2sc(-c3ccc(N(C)C)cc3)c(-c3ccc4cc[nH]c4c3)c2c1	-4.04% (inactive)
CCC(=O)NC(Nc1cc(C)ccn1)(C(F)(F)F)C(F)(F)F	-2.53% (inactive)
COc1cc(CNCc2ccc(OC)c3ccccc23)cc(OC)c1OC	-10.2% (inactive)
Nc1ccc(C(=O)OCC(=O)NC2CCS(=O)(=O)C2)cc1[N+](=O)[O-] (stereo not given)	-1.21% (inactive)
O=C(N/N=C/c1ccc(OCc2ccccc2)cc1)c1ccc(O)cc1	19.7% (active)
O=C(COc1coc(CN2CCN(c3ccccc3)CC2)cc1=O)N1CCc2ccccc21	-7.12% (inactive)
O=C(NCCc1ccccn1)c1cc(-c2ccc(Cl)cc2)nc2ccccc12	-16.7% (inactive)
Cc1onc(-c2ccccc2Cl)c1C(=O)N(Cc1ccc(N(C)C)cc1)C(C)C	-12.7% (inactive)
CC(=O)Nc1ccc(NC(=O)COc2ccc(-c3ccccc3)cc2)cc1	14.5% (inactive)
NC(=O)Nc1ccc(C(=O)OCC(=O)NC2CCCc3ccccc32)cc1 (stereo not given)	0.99% (inactive)
O=C(NCc1cccs1)c1cc(-c2ccccn2)nc2ccc(Br)cc12	2.96% (inactive)
C[C@@H](CN1CCC[C@H]1CN1C(N)=NC[C@@H]1Cc1ccccc1)N1C[C@@H](Cc2ccccc2)N(CCCC2CCCC2)C1=N	-7.85% (inactive)
COC(=O)c1scc(C)c1NC(=O)CSc1ccc(Cl)cc1	35% (active)
Cc1sc2ncnc(N3CCC(C(=O)NNC(=O)c4ccc(F)cc4)CC3)c2c1C	-4.25% (inactive)
COc1ccc(C(=O)N(C)Cc2ccc(OC)c(OC)c2OC)cc1S(=O)(=O)N1CCOCC1	-8.82% (inactive)
Nc1nonc1-n1nnc(C(=O)N/N=C/c2ccc(Cl)cc2)c1-c1ccc2c(c1)OCO2	32.2% (active)
Cc1ccccc1Nc1c([N+](=O)[O-])ccc2nonc12	-0.872% (inactive)
CCN(CC)CCCNC(=S)N(CCO)Cc1cc2cc3c(cc2[nH]c1=O)OCO3	-3.62% (inactive)
COC(=O)CC1=NN(c2nc(C)cc(C)n2)C(=O)C1	0.664% (inactive)
COc1ccc(OC)c(NC(=O)Cn2c(=O)oc3ccccc32)c1	-3.42% (inactive)
CC(Sc1nc2cc(Cl)ccc2s1)C(=O)Nc1ccc2c(c1)OCO2 (stereo not given)	-3.52% (inactive)

Compound	activation
O=C1c2cccnc2C(Nc2ccc(S(=O)(=O)N3CCCCCC3)cc2)N1Cc1ccccc1 (stereo not given)	-10.2% (inactive)
CC(=O)Nc1ccc(NC(=O)C(NS(=O)(=O)c2ccc3c(c2)OCCO3)C(C)C)cc1 (stereo not given)	36.7% (active)
Cc1cc(C)cc(NC(=O)CN2C(=O)c3ccccc3C2=O)c1	3.94% (inactive)
Fc1ccc(-c2ccc(CNCc3ccccn3)o2)cc1Cl	-10.2% (inactive)
CN(Cc1cccs1)C(=O)Cc1c[nH]c2ccccc12	0.954% (inactive)
NC(=NC(=O)c1ccccc1)C1=C(O)CCC1=O	-12.8% (inactive)
CCN1CCN(c2cc3nc(C)n(Cc4ccccc4)c(=O)c3cc2NC(=O)c2ccccc2F)CC1	27.5% (active)
CCN(CC)CCNC(=O)c1sc2ncn(CC(=O)Nc3ccc(C)c(Cl)c3)c(=O)c2c1C	-141% (inactive)
OCCCNC(c1ccccc1)c1ccc(O)cc1 (stereo not given)	-0.537% (inactive)
C=CCn1c(Oc2ccc(C(=O)OC)cc2)nc2c1c(=O)n(C)c(=O)n2C	2.74% (inactive)
COC(=O)c1cc(NC(=O)CN2CCN(C(C)=O)CC2)cc(C(=O)OC)c1	2.81% (inactive)
COc1ccc(Cn2c(=S)[nH]c3cc(C(=O)N4CCCCC4)ccc3c2=O)cc1	67.5% (active)
COc1ccc(C(=O)Nc2ccnn2C2CCN(Cc3ccncc3)CC2)cc1	-4.76% (inactive)
O=C(Nc1ccccc1)C1CC(=O)n2c(nc3ccccc32)N1 (stereo not given)	12% (inactive)
Cc1ccc(/C=N/NC(=O)COc2ccccc2-c2ccccc2)cc1	2.13% (inactive)
CCCC1C(=O)N2C(N(C)C)=Nc3ccc(C)cc3N2C1=O (stereo not given)	6.69% (inactive)
Cc1cc(NC(=O)Nc2c[nH]c(=O)[nH]c2=O)ccc1Br	27% (active)
CCCOc1ccc(C(=O)C(CCC(CNCC)C(=O)c2ccc(OCCC)cc2)CNCC)cc1 (stereo not given)	18.7% (active)
O=C(NNC(=O)c1ccc2ccccc2c1)c1ccc(Cl)cc1	4.76% (inactive)
Cc1sc2nc(COC(=O)C(NC(=O)c3ccc(Cl)cc3Cl)C(C)C)[nH]c(=O)c2c1C (stereo not given)	-6.82% (inactive)
Cc1ccc(CC2CC(=O)N(c3ccc4c(c3)OCCO4)C2=O)cc1 (stereo not given)	-9.23% (inactive)
COc1ccc(CNC(=O)c2ccc3oc(C(C)C)nc3c2)cc1	-6.34% (inactive)
Cc1ccc(NNC(=O)c2cccs2)cc1Cl	-4.02% (inactive)

Compound	activation
O=C(COC(=O)c1cnccn1)Nc1cccc2ccccc12	-2.31% (inactive)
CC(=O)c1cccc(NC(=O)c2cc(C)nn2-c2ccccc2)c1	-9.9% (inactive)
CCOc1ccc2c(=O)c(-c3ccc4c(c3)OCCCO4)c(C)oc2c1	5.27% (inactive)
O=C(NC(=S)Nc1ccc(NC(=O)c2cccs2)cc1)c1ccc([N+](=O)[O-])cc1	-0.174% (inactive)
N#Cc1c(NC(=O)CSc2nc3ccccc3c(=O)n2Cc2ccco2)sc2c1CCCC2	6.6% (inactive)
CC(C)Nc1ccc(-n2nc3ccccc3[n+]2[O-])cc1	-2.96% (inactive)
COc1ccc(OC)c(S(=O)(=O)N(C)CC(=O)N2CCN(c3ccccc3)CC2)c1	3.45% (inactive)
CCNC(=O)COC(=O)/C=C/c1c(C)nn(Cc2cccc(OC)c2)c1Cl	-7.6% (inactive)
O=C(NCCCN1CCOCC1)c1cc2c(s1)CCC2	-3.83% (inactive)
Oc1ccccc1CNc1ncc(Br)cc1Br	-0.334% (inactive)
Cc1ccc(NC(=O)NC(=O)N(C2CCCCC2)S(=O)(=O)c2ccccc2)cc1	-0.8% (inactive)
Cc1cc(C)c2nc3nc(C)cc(C)c3c(N)c2c1	25.9% (active)
Cc1nnc(NC(=O)C(c2ccccc2)c2ccccc2)s1	-0.437% (inactive)
CCOc1cc2ccccc2cc1C(=O)Nc1ccccn1	-0.935% (inactive)
CCOc1ccc(OCC(=O)Nc2c3c(nn2C(C)(C)C)CS(=O)(=O)C3)cc1	-1.81% (inactive)
CCCCCCCCCCOC(=O)Cn1c(COc2ccc(C)cc2)[n+](C)c2ccccc21	38.3% (active)
NC(=O)c1cc(-c2cccnc2)nc2ccc(Br)cc12	0.097% (inactive)
CCn1nc(C)c(NC(=O)/C=C/c2ccc(OC)c(COc3ccc(Br)cc3)c2)c1C	13.3% (inactive)
CCOc1ccc(Cn2nnc(C(=O)Nc3ccc(OC)cc3OC)c2N)cc1	7.56% (inactive)
Cc1oc(-c2cccc(Cl)c2)[n+]([O-])c1C	7.9% (inactive)
Cc1ccc(C)c(N2CCN(S(=O)(=O)c3ccc4c(c3)oc(=O)n4C)CC2)c1	-5.87% (inactive)

Reference: PubChem BioAssay AID493131 (Broad Institute, 2011)
